Measurements from PubChem BioAssay (NCATS).
A number with no mark means an inactive call. Results filed as inconclusive are left out. Active and inactive are the calls of the source. Unless noted, calls follow the shape of the dose curve; as a rule, active = well fitted curve in either direction with a large enough effect (not every such curve was filed as active); inconclusive = small, poorly fitted or top-dose-only effect, or another doubt; inactive = flat fitted curve, though single readings scatter.

Assays:
[1] = biological target: Lysosomal acid glucosylceramidase (Homo sapiens) (UniProt P04062); test: Glucocerebrosidase-p2 (AID 348; in the data active = potency below about 10 µM; also: potency is read from the fitted curve at half-maximal effect); settings: purified GBA, blue fluorogenic substrate, 40 min
Chain of Lysosomal acid glucosylceramidase (Homo sapiens) (P04062 whole entry, looked up): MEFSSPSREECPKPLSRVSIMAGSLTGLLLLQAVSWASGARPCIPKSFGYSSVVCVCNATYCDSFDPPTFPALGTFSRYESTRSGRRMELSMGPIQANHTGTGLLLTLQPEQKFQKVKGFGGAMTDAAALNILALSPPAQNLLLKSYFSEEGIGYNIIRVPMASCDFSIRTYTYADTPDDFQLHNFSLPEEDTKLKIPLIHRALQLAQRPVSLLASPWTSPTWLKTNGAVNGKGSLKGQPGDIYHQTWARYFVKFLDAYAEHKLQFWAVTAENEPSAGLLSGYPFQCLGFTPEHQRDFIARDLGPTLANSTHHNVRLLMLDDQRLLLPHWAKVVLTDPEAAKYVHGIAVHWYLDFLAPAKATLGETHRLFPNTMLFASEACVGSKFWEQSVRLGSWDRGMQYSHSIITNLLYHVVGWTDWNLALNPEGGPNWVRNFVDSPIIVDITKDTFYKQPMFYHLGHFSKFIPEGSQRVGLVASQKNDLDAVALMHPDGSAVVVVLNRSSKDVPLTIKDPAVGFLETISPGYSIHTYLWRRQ
Procedure, shortened: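 Normal human glucocerebrosidase (0.2 nM) with blue fluorogenic substrate (80 uM final) in citrate/phosphate pH 5.9 with 10mM sodium taurocholate, 0.01% tween-20; 40 min RT, NaOH/glycine stop; fluorescence Ex 365/Em 440; AC50 from a titration from 0.6 nM upwards.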

[2] = AP1 Signaling Pathway (AID 357); settings: ME-180 AP-1-bla reporter, EGF-induced, beta-lactamase ratio, 5 h; at 7.69 µM (top of the series) unless noted;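 also: ME-180 reporter cells stimulated with EGF at its EC50 level; % is scaled to controls: 0 for no effect and ±100 for the full control effect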
Procedure, shortened: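 A ratiometric CCF4 readout (405 nm excitation; 460 and 530 nm emission) quantified AP-1-driven beta-lactamase in ME-180 cells after 5 h with compound and EC50 EGF; AC50 values were derived for activators and inhibitors.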

[3] = biological target: Cytochrome P450 1A2 (Homo sapiens) (UniProt P05177); test: p450-cyp1a2 (AID 410; calls by dose curve; also: potency is read from the fitted curve at half-maximal effect;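 as to activity change, negative = inhibition: -100% = full effect of reference inhibitor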); settings: recombinant CYP1A2, luciferin-ME demethylation, luminescence; series mostly up to 11.4 µM
Chain of Cytochrome P450 1A2 (Homo sapiens) (P05177 whole entry, looked up): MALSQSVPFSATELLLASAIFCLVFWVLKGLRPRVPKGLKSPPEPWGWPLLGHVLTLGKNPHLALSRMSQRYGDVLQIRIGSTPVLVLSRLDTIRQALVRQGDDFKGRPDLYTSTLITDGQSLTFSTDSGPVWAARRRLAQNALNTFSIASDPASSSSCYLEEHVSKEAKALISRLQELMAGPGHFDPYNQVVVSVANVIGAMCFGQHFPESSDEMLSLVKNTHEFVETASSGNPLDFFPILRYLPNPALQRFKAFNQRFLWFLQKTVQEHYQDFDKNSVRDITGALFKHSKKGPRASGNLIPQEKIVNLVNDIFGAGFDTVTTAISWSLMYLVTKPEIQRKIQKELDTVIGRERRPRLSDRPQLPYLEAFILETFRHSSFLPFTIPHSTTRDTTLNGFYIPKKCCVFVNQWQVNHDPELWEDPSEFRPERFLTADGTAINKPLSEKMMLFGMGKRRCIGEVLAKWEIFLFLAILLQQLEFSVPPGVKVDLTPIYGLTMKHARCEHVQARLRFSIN
Procedure, shortened: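 Read-out is luminescence from luciferin produced by CYP1A2 demethylation of Luciferin-ME (100uM, at Km). Detection reagent stopped the 60 min NADPH-dependent reaction; signals were normalized to 57 uM furafylline.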

[4] = NFAT Signaling Pathway (AID 444); settings: Jurkat NFAT-bla M1, carbachol, beta-lactamase ratio, 5 h; at 7.69 µM (top of the series) unless noted;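 also: carbachol stimulus at about its EC50 of 1 µM final; % is scaled to controls: 0 for no effect and ±100 for the full control effect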
Procedure, shortened: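 Read-out: CCF4 FRET ratio (460 nm/530 nm) after 1 h RT dye loading, used for %activity and AC50 from titration series. Cells: Jurkat NFAT-β-lactamase/M1 line, treated with compound plus 1 uM carbachol for 5 h, 37 °C.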

[5] = biological target: Glucocorticoid receptor (Homo sapiens) (UniProt P04150); test: GR-GFP Redistribution (AID 450;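 active = compounds whose dose series gives a full or clear partial fitted curve of increased nuclear translocation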; also: potency is read from the fitted curve at half-maximal effect); settings: U2OS GR-GFP nuclear translocation, laser cytometry, 2 h
Chain of Glucocorticoid receptor (Homo sapiens) (P04150 whole entry, looked up, the tested form may be a part): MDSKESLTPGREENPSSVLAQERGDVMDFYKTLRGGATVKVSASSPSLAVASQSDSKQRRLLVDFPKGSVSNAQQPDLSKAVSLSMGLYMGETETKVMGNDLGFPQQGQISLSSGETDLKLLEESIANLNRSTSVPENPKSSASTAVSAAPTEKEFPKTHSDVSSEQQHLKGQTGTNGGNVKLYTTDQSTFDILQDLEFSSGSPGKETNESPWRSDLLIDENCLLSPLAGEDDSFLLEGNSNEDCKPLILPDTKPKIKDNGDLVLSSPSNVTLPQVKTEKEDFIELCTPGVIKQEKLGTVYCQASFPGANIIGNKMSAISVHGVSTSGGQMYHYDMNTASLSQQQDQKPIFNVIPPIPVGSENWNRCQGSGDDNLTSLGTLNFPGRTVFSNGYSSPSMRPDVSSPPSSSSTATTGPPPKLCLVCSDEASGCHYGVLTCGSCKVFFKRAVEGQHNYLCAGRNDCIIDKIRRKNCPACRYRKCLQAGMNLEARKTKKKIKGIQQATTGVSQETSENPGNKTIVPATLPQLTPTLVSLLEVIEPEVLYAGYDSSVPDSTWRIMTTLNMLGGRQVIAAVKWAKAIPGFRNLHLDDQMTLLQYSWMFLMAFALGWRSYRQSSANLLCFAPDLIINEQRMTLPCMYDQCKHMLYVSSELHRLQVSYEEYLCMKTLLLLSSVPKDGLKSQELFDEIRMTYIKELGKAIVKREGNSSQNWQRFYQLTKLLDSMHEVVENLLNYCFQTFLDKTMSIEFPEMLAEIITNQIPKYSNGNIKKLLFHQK

[6] = biological target: Glucocorticoid receptor (Homo sapiens) (UniProt P04150); test: GR-EFC Redistribution (AID 451; calls by dose curve; also: potency is read from the fitted curve at half-maximal effect); settings: CHO-K1 GR-EFC translocation, beta-gal luminescence, 2 h
Procedure, shortened: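 Translocation of GR-ED fusion to nuclear EA restores b-gal, read by luminescence after 1 h room-temperature detection. Engineered CHO-K1 biosensor cells, 1,000/well, exposed 2 h at 37 C to titrations up to 46 uM final.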

[7] = biological target: Mitogen-activated protein kinase 10 (Mus musculus) (UniProt Q61831); test: JNK3 AlphaScreen Assay (AID 530); settings: JNK3 lysate, c-Jun phosphorylation; series mostly up to 11.4 µM;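 also: kinase came from lysate of stimulated human HepG2 cells; signal reports phosphorylation of biotinylated GST-cJun 1-79 at Ser73 with 10 µM ATP; % is scaled to controls: 0 for no effect and ±100 for the full control effect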
Procedure, shortened: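 Kinase buffer: 20 mM Tris-HCl pH 7.6, 10 mM MgCl2, 1 mM DTT, 0.1 mM Na3VO4, 0.01% Tween-20; ATP 10 uM. Substrate biotin-GST-cJun(1-79), enzyme from activated HepG2 lysates. Detection by Ser73 phospho-antibody AlphaScreen.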

[8] = biological target: 3',5'-cyclic-AMP phosphodiesterase 4B (Homo sapiens) (UniProt Q07343); test: qHTS Assay for Inhibitors of PDE-IV (AID 607; active = well fitted activation curve with a large enough effect in the main read-out, with a control signal flat, not every such curve was filed as active; also: % of control where 0% means no effect); settings: HEK293 ACTOne CNG channel cells, membrane potential fluorescence; series mostly up to 22.9 µM
Chain of 3',5'-cyclic-AMP phosphodiesterase 4B (Homo sapiens) (Q07343 whole entry, looked up): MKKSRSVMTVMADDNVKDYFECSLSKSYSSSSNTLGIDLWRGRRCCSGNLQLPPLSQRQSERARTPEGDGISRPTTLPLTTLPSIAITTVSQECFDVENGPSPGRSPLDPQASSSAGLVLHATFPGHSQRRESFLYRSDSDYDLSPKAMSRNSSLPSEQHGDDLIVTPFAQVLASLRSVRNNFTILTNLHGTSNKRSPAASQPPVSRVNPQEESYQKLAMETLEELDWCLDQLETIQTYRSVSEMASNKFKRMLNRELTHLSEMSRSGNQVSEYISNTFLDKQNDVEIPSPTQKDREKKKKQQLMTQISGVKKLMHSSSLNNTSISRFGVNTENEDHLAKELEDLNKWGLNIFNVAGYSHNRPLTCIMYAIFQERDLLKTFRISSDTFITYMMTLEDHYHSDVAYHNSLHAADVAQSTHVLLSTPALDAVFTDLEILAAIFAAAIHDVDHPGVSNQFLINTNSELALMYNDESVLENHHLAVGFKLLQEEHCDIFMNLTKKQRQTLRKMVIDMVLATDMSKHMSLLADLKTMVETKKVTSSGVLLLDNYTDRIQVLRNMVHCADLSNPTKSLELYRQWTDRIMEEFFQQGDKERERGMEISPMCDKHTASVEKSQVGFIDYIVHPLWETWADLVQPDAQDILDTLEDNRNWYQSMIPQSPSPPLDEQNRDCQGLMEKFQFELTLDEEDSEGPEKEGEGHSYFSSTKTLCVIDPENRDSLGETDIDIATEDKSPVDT
Procedure, shortened: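 Live HEK293 cells with a modified cyclic nucleotide-gated (CNG) channel report intracellular cAMP via membrane-potential dye fluorescence (ex 535/em 590 nm). Endogenous PDE-IV was targeted. Compounds were tested at up to 22.9 uM final; RO 20-1724 100 uM served as control.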

[9] = Stat Signaling Pathway (AID 446); settings: ME-180 SIE beta-lactamase reporter, IL-6 stimulated, 5 h; at 7.69 µM (top of the series) unless noted;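 also: ME-180 cervical cancer cells given 40 pM IL-6 alongside compound; SIE-controlled beta-lactamase reporter measured as 460/530 nm FRET emission ratio; % is scaled to controls: 0 for no effect and ±100 for the full control effect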
Procedure, shortened: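 Overnight-plated ME-180 cells bearing a STAT Inducible Element beta-lactamase reporter; 5 h co-exposure to compound and 40 pM IL-6; values normalized to 300 pM IL-6 and 125 nM JAK inhibitor controls.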

[10] = biological target: Cytochrome P450 3A4 (Homo sapiens) (UniProt P08684); test: qHTS Assay for Activators of Cytochrome P450 3A4 (AID 885; active = well fitted curve in the direction sought with a large enough effect; an effect the other way counts as inactive or inconclusive; also: nearly all actives have a fitted effect of over 65% in size); settings: recombinant CYP3A4, Luciferin-PPXE luminescence, 60 min; series mostly up to 11.4 µM
Chain of Cytochrome P450 3A4 (Homo sapiens) (P08684 whole entry, looked up): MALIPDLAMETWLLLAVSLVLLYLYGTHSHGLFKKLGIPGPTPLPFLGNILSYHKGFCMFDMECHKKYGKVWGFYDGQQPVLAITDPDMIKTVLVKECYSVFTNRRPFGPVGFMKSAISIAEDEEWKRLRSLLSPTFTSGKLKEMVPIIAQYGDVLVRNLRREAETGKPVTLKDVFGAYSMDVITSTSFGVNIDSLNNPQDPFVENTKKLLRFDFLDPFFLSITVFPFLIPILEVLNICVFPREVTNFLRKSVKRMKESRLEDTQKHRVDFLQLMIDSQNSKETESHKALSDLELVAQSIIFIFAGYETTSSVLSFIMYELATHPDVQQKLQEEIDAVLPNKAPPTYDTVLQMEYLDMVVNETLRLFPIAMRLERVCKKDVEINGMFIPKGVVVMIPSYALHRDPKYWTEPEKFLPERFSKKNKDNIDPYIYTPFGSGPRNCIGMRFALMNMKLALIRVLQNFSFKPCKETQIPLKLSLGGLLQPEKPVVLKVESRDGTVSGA
Procedure, shortened: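 Using 20nM recombinant human CYP3A4 in potassium phosphate (200mM), substrate Luciferin-PPXE at 25uM, luminescent luciferin detection followed a 60-min RT NADPH reaction; data scaled to 57 uM ketoconazole.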

[11] = biological target: Cytochrome P450 2C9 (Homo sapiens) (UniProt P11712); test: qHTS Assay for Inhibitors and Substrates of Cytochrome P450 2C9 (AID 883; active = well fitted curve in the direction sought with a large enough effect; an effect the other way counts as inactive or inconclusive; also: potency is read from the fitted curve at half-maximal effect; nearly all actives have a fitted effect of over 60% in size); settings: recombinant CYP2C9, luciferin-H luminescence, 60 min; series mostly up to 11.4 µM
Chain of Cytochrome P450 2C9 (Homo sapiens) (P11712 whole entry, looked up): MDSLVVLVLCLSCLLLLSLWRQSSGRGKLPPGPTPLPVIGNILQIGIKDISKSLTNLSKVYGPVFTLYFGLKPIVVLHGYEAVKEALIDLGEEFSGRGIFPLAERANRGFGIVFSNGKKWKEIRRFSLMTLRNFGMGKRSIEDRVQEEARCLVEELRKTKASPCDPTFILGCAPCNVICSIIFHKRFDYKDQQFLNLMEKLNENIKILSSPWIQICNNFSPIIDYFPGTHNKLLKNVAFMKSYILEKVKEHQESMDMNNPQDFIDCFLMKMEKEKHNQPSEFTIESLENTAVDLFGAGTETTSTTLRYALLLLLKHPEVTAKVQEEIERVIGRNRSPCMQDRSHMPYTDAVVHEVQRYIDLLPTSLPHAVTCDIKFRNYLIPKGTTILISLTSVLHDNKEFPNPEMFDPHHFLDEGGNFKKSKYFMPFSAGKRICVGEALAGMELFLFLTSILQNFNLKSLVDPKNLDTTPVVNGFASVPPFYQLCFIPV
Procedure, shortened: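 Inhibition of CYP2C9 is scored as loss of luminescence, with 57uM sulphaphenazole defining 100% inhibition. Substrate Luciferin-H is used at 100uM, equal to its KM; enzyme at 10nM in 25mM KPO4, 60 min at 37C with NADPH regeneration.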

[12] = biological target: Cytochrome P450 2C19 (Homo sapiens) (UniProt P33261); test: qHTS Assay for Inhibitors and Substrates of Cytochrome P450 2C19 (AID 899; active = well fitted curve in the direction sought with a large enough effect; an effect the other way counts as inactive or inconclusive; also: potency is read from the fitted curve at half-maximal effect; nearly all actives have a fitted effect of over 60% in size); settings: recombinant CYP2C19, luciferin-H EGE luminescence; series mostly up to 11.4 µM
Chain of Cytochrome P450 2C19 (Homo sapiens) (P33261 whole entry, looked up): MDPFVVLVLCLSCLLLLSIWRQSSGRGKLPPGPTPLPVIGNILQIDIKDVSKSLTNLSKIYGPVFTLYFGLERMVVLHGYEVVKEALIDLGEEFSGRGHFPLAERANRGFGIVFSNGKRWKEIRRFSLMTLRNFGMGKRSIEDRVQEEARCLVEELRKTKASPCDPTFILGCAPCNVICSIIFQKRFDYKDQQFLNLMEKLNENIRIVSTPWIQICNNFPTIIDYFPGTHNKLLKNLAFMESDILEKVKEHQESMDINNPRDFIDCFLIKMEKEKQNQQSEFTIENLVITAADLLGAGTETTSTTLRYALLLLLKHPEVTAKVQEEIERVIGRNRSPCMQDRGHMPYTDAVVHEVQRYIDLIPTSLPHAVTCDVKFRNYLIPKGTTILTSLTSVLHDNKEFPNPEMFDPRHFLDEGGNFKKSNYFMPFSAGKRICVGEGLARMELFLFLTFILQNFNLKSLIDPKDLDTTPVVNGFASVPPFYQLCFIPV
Procedure, shortened: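 5nM enzyme + 10uM Luciferin-H EGE (=KM), 50mM KPO4; cpd pin-transferred, 10 min 37C; NADPH regen, 60 min 37C; stopped w/ luciferin detection reagent, 20 min; luminescence. Normalized to 57uM ketoconazole (AC100).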

[13] = qHTS Assay for Identification of Small Molecule Agonists for Hypoxia Response Element Signaling Pathway (AID 914; active = well fitted activation curve with a large enough effect in the signal ratio, with a control signal flat, not every such curve was filed as active; the % refers to the signal ratio; also: % of control where 0% means no effect); settings: ME-180 (cervical carcinoma) HRE-bla reporter, beta-lactamase ratio, CoCl2, 17 h; activation: hits give high values
Procedure, shortened: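 Reporter activity (beta-lactamase, CCF4 460nm/530nm ratio) in HRE-bla ME-180 cells is recorded after 17 h compound exposure with EC50 CoCl2 at 37 degrees Celsius. AC50 values come from titration data.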

SMILES | Potency [1] | activity change, negative = inhibition [2] | activity change, negative = inhibition [3] | activity change, negative = inhibition [4] | Potency [5] | Potency [6] | Potency [7] | Potency [8] | Potency [3] | activity, negative = inhibition [9] | Potency [10] | Potency [11] | Potency [12] | activation [13]
N/C(=N\O)c1cn([C@@H]2O[C@@H](CO)[C@H](O)[C@@H]2O)c2ncnc(NO)c12 | > 11.4 µM | 5.84% | -18.7% [at 2.29 µM] | 19.5% | > 46 µM | > 9.22 µM | inactive | inactive | – | – | – | – | – | –
Oc1ccc(Cn2c(-c3ccc(O)cc3)nc3ccccc32)cc1 | > 11.4 µM | 0.507% | – | 20.6% | > 46 µM | > 9.22 µM | inactive | inactive | inactive | – | – | – | – | –
c1ccc([C@H](c2cccc3c2ccc2ccccc23)[C@H](c2ccccc2)c2cccc3c2ccc2ccccc23)cc1 | > 11.4 µM | 15.9% | – | -0.573% | > 46 µM | > 9.22 µM | inactive | inactive | inactive | – | – | – | – | –
NC(N)=NC(N)=Nc1ccc(S(N)(=O)=O)cc1 | > 11.4 µM | 3.63% | – | 3.86% | > 46 µM | > 9.22 µM | inactive | inactive | inactive | – | – | – | – | –
CO[C@@H]1/C=C\O[C@]2(C)Oc3c(C)c(O)c4c(O)c(cc(O)c4c3C2=O)NC(=O)/C(C)=C\C=C/[C@H](C)[C@@H](O)[C@H](C)[C@H](O)[C@H](C)[C@H](OC(C)=O)[C@@H]1C | > 11.4 µM | 1.83% | – | -26.6% | – | – | inactive | inactive | inactive | -1.99% | inactive | – | – | –
N[C@@](CCc1ccccc1)(C(=O)O)c1ccccc1 | > 11.4 µM | 4.96% | – | 3.42% | > 46 µM | > 9.22 µM | inactive | inactive | inactive | – | – | – | – | –
CCC(=O)OCN1C(=O)C=CC1=O | > 11.4 µM | -2.18% | – | -27.8% | > 46 µM | > 9.22 µM | inactive | inactive | 3.16 µM (active) | – | – | – | – | –
Cc1cc(C)c2c(SCc3ccc(Cl)cc3Cl)nc(N)nc2n1 | > 11.4 µM | 0.307% | – | -14.4% | > 46 µM | > 9.22 µM | inactive | inactive | 3.16 µM (active) | – | – | – | – | –
N#C[C@H](c1ccccc1)N1CCCN([C@@H](C#N)c2ccccc2)C1c1ccccc1O (some centres undefined) | > 11.4 µM | 8.03% | – | -26.1% | – | > 9.22 µM | inactive | inactive | 3.98 µM (active) | 6.35% | – | 3.16 µM (active) | 0.251 µM (active) | –
N#[N+]c1ccc(Nc2ccccc2)cc1 | > 11.4 µM | -0.339% | – | -28.8% | – | – | inactive | inactive | inactive | -16.1% | – | – | – | –
Cc1cc(Cc2c(C)c(C)c(Cc3cc(C)cc(C(C)(C)C)c3O)c(C)c2C)c(O)c(C(C)(C)C)c1 | > 11.4 µM | -8.57% | 5% [at 2.29 µM] | 14.4% | – | > 9.22 µM | inactive | inactive | – | 6.62% | – | – | – | –
NC(=O)C[C@H](N)C(N)=O | > 11.4 µM | -1.63% | – | 12.4% | – | > 9.22 µM | inactive | inactive | inactive | 2.81% | – | – | – | 9.57%
CC(=O)Nc1ccc(S(=O)(=O)N=S(C)C)cc1 | > 11.4 µM | 4.76% | -15.9% [at 2.29 µM] | 3.98% | – | > 9.22 µM | inactive | inactive | – | -3.32% | – | – | – | –
O=C(O)c1nnsc1-c1csnn1 | > 11.4 µM | 2.29% | – | 4.42% | > 46 µM | > 9.22 µM | inactive | inactive | inactive | – | – | – | – | –
Cc1cc2nc([C@H](C)C(=O)c3ccc(Cl)cc3)c(=O)[nH]c2cc1C | > 11.4 µM | -1.07% | – | -5.22% | – | > 9.22 µM | inactive | inactive | 0.501 µM (active) | -18.7% | – | – | – | –
COC(=O)N1CCC2(CCCN(Cc3cc(C(F)(F)F)cc(C(F)(F)F)c3)C2)CC1 | > 11.4 µM | 12% | – | 0.959% | – | > 46 µM | inactive | inactive | inactive | -1.27% | – | – | – | –
O=C(O)[C@@H]1[C@@H](C(=O)Nc2ncccn2)[C@@H]2C=C[C@@H]1O2 | > 11.4 µM | -0.979% | -13.2% [at 2.29 µM] | 0.85% | – | > 9.22 µM | inactive | inactive | – | 9.29% | – | – | – | 18.9%
